In PubChem BioAssay (NCATS):
“And” between values parts separate entries of the source, which are not always exact repeats. Equal entries are not always repeated. Values without a mark were called inactive. Unless noted, the call rests on the fitted dose curve; in most records, active means well fitted activation curve with a large enough effect; inconclusive means small, poorly fitted or top-dose-only effect; inactive means flat fitted curve, though single readings scatter. Records with an inconclusive call do not appear.

experiment: Confirmation and Secondary Assay for Modulators of Hemoglobin Beta Chain Splicing at IVS2 654 locus (AID 910); conditions: HeLa EGFP-654 splicing reporter, GFP fluorescence, 48 h; series mostly up to 46.1 µM; activation (splicing correction): at the top concentration;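 further: HeLa cells stably carrying EGFP split by mutant beta-globin IVS2-654 intron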
Procedure, shortened: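 HeLa cells stably expressing EGFP interrupted by β-globin IVS2-654 intron, seeded overnight in Opti-MEM/2% FCS, then treated 2 days at 37 °C. Restored splicing read as total peak GFP intensity per well by laser scanning cytometry (488 nm excitation, 500–520 nm emission); 500 nM antisense PNA as control.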
Further: % of control where 0% means no effect.

Compound | activation (splicing correction)
CC(=O)N1CCN(c2ccc(OCC3CO[C@@](Cn4ccnc4)(c4ccc(Cl)cc4Cl)O3)cc2)CC1 (stereo partly drawn) | -4.91%
C=CC(C1=CC(=O)C(OC)=C(OC)C1=O)c1ccccc1 (stereo not drawn) | -1.59% [at 38.3 µM]
Nc1ncn(C2OC(CO)C(O)C2O)c(=O)n1 (stereo not drawn) | -5.89%
CN1C2CC(OC(=O)C(CO)c3ccccc3)C[C@@H]1[C@H]1OC21 (stereo partly drawn) | 3.6%
COc1cc2c(cc1OC)C1C(=O)c3c(cc4c(c3O)C=CC(C)(C)O4)OC1CO2 (stereo not drawn) | -2.22% [at 38.3 µM]
CN1C[C@H](C(=O)N[C@@]2(C)O[C@@]3(O)C4CCCN4C(=O)C(Cc4ccccc4)N3C2=O)C[C@H]2c3cccc4[nH]cc(c34)C[C@H]21 (stereo partly drawn) | 1.71%
CC1(C)C(=O)C=C[C@]2(C)C1CC(=O)[C@]1(C)C2CC[C@@]2(C)C(c3ccoc3)OC(=O)C3O[C@@]321 (stereo partly drawn) | -6.68%
COC(=O)C1C(O)CC[C@H]2CN3CCc4c([nH]c5ccccc45)C3C[C@H]12 (stereo partly drawn) | -1.68% [at 38.3 µM]
CC(=O)OC1CCC2(C)C3=C(CCC2C1(C)C)[C@@]1(C)CCC(C(C)CCC=C(C)C)[C@@]1(C)CC3 (stereo partly drawn) | 2.59%
COc1cc2c(cc1OC)C1C(=O)c3c(O)cc4c(c3OC1CO2)C=CC(C)(C)O4 (stereo not drawn) | -7.82%
CCOC(=O)C1=C[C@@]2(CC)CCCN3CCc4c(n1c1ccccc41)C32 (stereo partly drawn) | 3.6%
CC(C)(C)NCC(O)COc1cccc2c1CC(O)C(O)C2 (stereo not drawn) | -2.52%
CC(=O)[C@]1(O)CCC2C3CC(C)C4=CC(=O)C=CC4(C)[C@@]3(F)C(O)C[C@]21C (stereo partly drawn) | -1.29%

experiment: qHTS Assay for Identification of Small Molecule Agonists for Hypoxia Response Element Signaling Pathway (AID 914; active means well fitted activation curve with a large enough effect in the signal ratio, with a control signal flat, not every such curve was filed as active; the % refers to the signal ratio); conditions: ME-180 (cervical carcinoma) HRE-bla reporter, beta-lactamase ratio, CoCl2, 17 h; stronger effect = higher value
Procedure, shortened: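 Compounds in a titration series were added to ME-180 reporter cells alongside an EC50 level of CoCl2. After 17 hours, beta-lactamase activity was read as the 460nm/530nm emission ratio of CCF4, giving AC50 values.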

Compound | activation
COC(=O)[C@H](Cc1ccccc1)NC(=O)[C@@H](C)CO | 5.86%
C[C@@H]1/C=C\CC(=O)OC[C@H](C)C(=O)N[C@@H](C)C(=O)OC1 | 0.738%
Cc1ccc(S(=O)(=O)N[C@H]2COC(=O)C/C=C\[C@@H](C)[C@H](NS(=O)(=O)c3ccc(C)cc3)COC(=O)[C@H](C)NC(=O)C/C=C\[C@H]2C)cc1 | 3.42%
CCN1C(=O)[C@H]2[C@@H]3[C@H](O)[C@H](O)CC(=O)[C@H]3CC[C@H]2C1=O | -3.64% and -8.67%
CC(C)[C@H](NC(=O)OC(C)(C)C)[C@@H](O)CC(=O)C(C)(C)C | 3.44%
COC(=O)C/C=C\[C@@H](C)[C@H]1C=C[C@H](O)[C@@H](CO)O1 | 10.7%
C[C@H]1COC(=O)[C@H]2CCCN2C(=O)[C@@H](C)COC(=O)[C@H](Cc2ccccc2)NC1=O | -0.107%

experiment: Confirmation and Secondary Assay for Modulators of Hemoglobin Beta Chain Splicing at IVS2 705 locus (AID 930); conditions: HeLa EGFP-705 splicing reporter, GFP fluorescence, 48 h; series mostly up to 46.1 µM; activation: at the top concentration;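 further: HeLa cells stably expressing the EGFP-705 splicing reporter; GFP fluorescence per well restored by corrected splicing of the IVS2-705 intron in EGFP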
Procedure, shortened: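 Assay measures total GFP intensity per well in HeLa EGFP-705 cells after 2 days with compound; mis-splicing normally truncates EGFP, so fluorescence indicates corrected splicing.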

Compound | activation
CC(=O)N1CCN(c2ccc(OCC3CO[C@@](Cn4ccnc4)(c4ccc(Cl)cc4Cl)O3)cc2)CC1 (stereo partly drawn) | -0.512%
C=CC(C1=CC(=O)C(OC)=C(OC)C1=O)c1ccccc1 (stereo not drawn) | 2.38% [at 38.3 µM]
Nc1ncn(C2OC(CO)C(O)C2O)c(=O)n1 (stereo not drawn) | 0.194%
CN1C2CC(OC(=O)C(CO)c3ccccc3)C[C@@H]1[C@H]1OC21 (stereo partly drawn) | -1.98%
COc1cc2c(cc1OC)C1C(=O)c3c(cc4c(c3O)C=CC(C)(C)O4)OC1CO2 (stereo not drawn) | 0.18% [at 38.3 µM]
CN1C[C@H](C(=O)N[C@@]2(C)O[C@@]3(O)C4CCCN4C(=O)C(Cc4ccccc4)N3C2=O)C[C@H]2c3cccc4[nH]cc(c34)C[C@H]21 (stereo partly drawn) | 0.876%
CC1(C)C(=O)C=C[C@]2(C)C1CC(=O)[C@]1(C)C2CC[C@@]2(C)C(c3ccoc3)OC(=O)C3O[C@@]321 (stereo partly drawn) | 0.349%
COC(=O)C1C(O)CC[C@H]2CN3CCc4c([nH]c5ccccc45)C3C[C@H]12 (stereo partly drawn) | 2.03% [at 38.3 µM]
CC(=O)OC1CCC2(C)C3=C(CCC2C1(C)C)[C@@]1(C)CCC(C(C)CCC=C(C)C)[C@@]1(C)CC3 (stereo partly drawn) | -1.81%
COc1cc2c(cc1OC)C1C(=O)c3c(O)cc4c(c3OC1CO2)C=CC(C)(C)O4 (stereo not drawn) | -0.0883%
CCOC(=O)C1=C[C@@]2(CC)CCCN3CCc4c(n1c1ccccc41)C32 (stereo partly drawn) | 3.59%
CC(C)(C)NCC(O)COc1cccc2c1CC(O)C(O)C2 (stereo not drawn) | 0.151%
CC(=O)[C@]1(O)CCC2C3CC(C)C4=CC(=O)C=CC4(C)[C@@]3(F)C(O)C[C@]21C (stereo partly drawn) | 4.32%
